Assay outcomes deposited in PubChem BioAssay by several laboratories.
Granule exo inh – lytic granule exocytosis inhibition; TALL-104 LAMP-1 surface exposure, flow cytometry; cells stimulated with thapsigargin and PMA; inhibition, % at 10 µM; actives 0.66% (n = 360,000); AID 651702;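 active = inhibition above about 55%, limit read from the data; inconclusive = no clear call, values can overlap the other calls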
ABCB6 inh MLPCN – human ABCB6 transporter inhibition. actives 0.19% (n = 360,000). K562-ABCB6 porphyrin accumulation, flow cytometry, 1 h; active compounds read low. Q9NP58. AID 602162. fluorescence ratio to DMSO, % at 10 µM;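 active = fluorescence ratio to DMSO below 75%, the collection mean minus 3 SD; inconclusive = too few cells collected in the well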;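 note: signal is porphyrin accumulated inside mitochondria; 100% equals median channel fluorescence of DMSO control wells; lower ratio means ABCB6 inhibition with less porphyrin fluorescence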
Target sequence (Q9NP58 whole entry, looked up): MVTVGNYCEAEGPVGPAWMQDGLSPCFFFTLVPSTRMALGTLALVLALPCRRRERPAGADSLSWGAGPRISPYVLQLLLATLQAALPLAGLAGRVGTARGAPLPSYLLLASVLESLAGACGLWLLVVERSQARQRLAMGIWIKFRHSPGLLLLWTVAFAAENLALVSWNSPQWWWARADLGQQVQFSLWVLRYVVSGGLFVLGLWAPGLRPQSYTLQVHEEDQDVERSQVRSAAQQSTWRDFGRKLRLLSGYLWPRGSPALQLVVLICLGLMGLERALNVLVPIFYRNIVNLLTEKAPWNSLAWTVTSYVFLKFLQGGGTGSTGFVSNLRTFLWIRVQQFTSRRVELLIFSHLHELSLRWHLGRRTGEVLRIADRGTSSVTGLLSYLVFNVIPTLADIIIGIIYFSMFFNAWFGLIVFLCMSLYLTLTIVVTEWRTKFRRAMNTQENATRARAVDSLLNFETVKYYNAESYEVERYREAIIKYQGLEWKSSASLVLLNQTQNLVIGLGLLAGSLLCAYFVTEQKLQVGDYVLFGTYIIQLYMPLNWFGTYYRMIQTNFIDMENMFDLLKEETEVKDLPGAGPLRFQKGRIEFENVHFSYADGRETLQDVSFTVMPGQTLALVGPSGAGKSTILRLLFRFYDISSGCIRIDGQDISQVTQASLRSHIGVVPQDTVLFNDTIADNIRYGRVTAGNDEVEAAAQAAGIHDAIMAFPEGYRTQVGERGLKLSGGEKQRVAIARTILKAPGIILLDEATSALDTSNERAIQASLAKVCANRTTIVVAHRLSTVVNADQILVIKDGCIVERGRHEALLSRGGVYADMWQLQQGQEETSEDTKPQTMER
PG9 binder – PG9 antibody binding by small molecule; TR-FRET gp120-PG9 antibody binding; inhibition, % at 6.7 µM; actives 0.43% (n = 360,000); AID 624416; in the data active = inhibition above about 8.5%
NR1D1 modulator – modulates human Rev-erb alpha binding to DNA; Rev-erbα–FITC-DNA binding, fluorescence polarization, 90 min; actives 0.79% (n = 370,000); activity, % at 10 µM; P20393; AID 1259318;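 active = activity above about 14%, limit read from the data; passing the limit was not always enough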;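 note: 0% = DMSO wells with 35 nM protein and 100% = DMSO wells with 750 nM protein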
VLA-4 inh – inhibition in a human VLA-4 binding assay. actives 0.2% (n = 330,000). P13612. inhibition, % (about 7 µM as worked out from the volumes in the protocol). VLA-4 expressing cells, ligand binding flow cytometry; in the data active = inhibition above about 50%
Rev-erbA confirm – confirmation of modulators of human Rev-erb alpha DNA binding | AID 1259319 | shares compounds with NR1D1 modulator | actives 61% (n = 3,000) | Rev-erb alpha FITC-DNA binding, fluorescence polarization, 90 min | activation, % at 25 µM;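 active = activation at or above a set limit, or at least 3 SD above the negative control mean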;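 note: 0% = 35 nM protein with DMSO and 100% = 750 nM protein high control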
RORg counter – affects RORgamma DNA binding in a Rev-erb alpha counter-screen; shares compounds with NR1D1 modulator; purified RORgamma protein-FITC-DNA binding, fluorescence polarization; IC50, µM; actives 8% (n = 910);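 active = Compounds whose fitted half-maximal concentration for disrupting protein-DNA binding is below 10 micromolar; the record names Rev-erb in its text, so the target is in doubt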
The depositor's hits bear a star; i = inactive; u = inconclusive; x = no result given. The list is not random: actives were taken first. Their share in the collection is about 2%.

SMILES	Granule exo inh	ABCB6 inh MLPCN	PG9 binder	NR1D1 modulator	VLA-4 inh	Rev-erbA confirm	others
Cc1ccc2nc(-c3ccc(NC(=S)NC(=O)CC(C)C)cc3)sc2c1	7	95	1	22*	1	10
OCC[n+]1ccc(/C=C/c2c[nH]c3ccccc23)cc1	-2	575	-16	161*	-210	144*	RORg counter=i
CC(=O)Nc1ccc2ccc3cccc4ccc1c2c34	-2	109	-11	33*	-9	28*
Cn1c2ccccc2n2c(=O)c(Cl)c(-c3ccccc3)c(C#N)c12	1	100	0	41*	23	33*	RORg counter=i
CC(CC(=O)NCc1ccc(F)cc1)c1ccccc1 (configuration not stated)	1	103	2	1	8	x
O=S(=O)(Cc1cc(NCc2ccccc2)nc(-c2ccncc2)n1)c1ccccc1	1	101	-1	17*	15	44*	RORg counter=>40
O=C(NC1CCCCN(Cc2ccc(Cl)cc2)C1=O)c1c(F)cccc1F (configuration not stated)	x	x	x	0	x	x
CSc1ccc(CCNC(=O)c2cc(-c3ccccc3)c(N3CCOCC3)s2)cc1	29	98	2	67*	21	51*	RORg counter=i
COc1ccccc1-c1nnc(SCC#CCOC(=O)c2ccc(F)cc2)o1	x	x	x	2	x	x
Cc1ccc(C(=O)OCC(=O)NC2CCCCC2)o1	-2	88	-3	-9	6	x
CCOC(=O)c1ccccc1NC(=O)c1cncc(Br)c1	1	85	1	94*	x	77*	RORg counter=>40
Cc1cc(OCC(=O)Nc2ccccn2)c2c(C)c(C)c(=O)oc2c1	1	97	-1	33*	8	2
COc1ccc(OCCN2CCOCC2)cc1	0	98	-1	-1	8	x
Fc1cccc(-c2nnn3c2nc(Cl)c2ccccc23)c1	23	97	1	90*	x	19*
COc1cc(C=O)c(Br)cc1OCc1ccc(C)cc1	1	90	1	18*	9	7
O=C(CSc1nc2ccccc2c(=O)n1-c1ccccc1)N1CCc2ccccc2C1	3	89	-1	-2	8	x
O=C(CSc1nnc(-c2ccncc2)n1-c1ccc(Cl)cc1)c1ccc(Cl)c(Cl)c1	x	x	x	31*	x	31*	RORg counter=>40
CCOC(=O)Nc1nnc(-c2cccc(OC)c2)s1	0	92	1	-3	-18	x
O=C(CSc1nnc(-c2ccccc2)n1-c1ccc(Cl)cc1)c1ccc(F)cc1	x	x	x	5	x	x
CCNC(=O)C[C@H]1CC[C@H]2[C@@H](COc3ccc(NC(=O)Nc4ccccc4)cc3C(=O)N2C)O1	x	x	x	34*	x	13*
OCCNc1nc(-c2ccccc2)c2cc(Br)ccc2n1	-10	97	0	-7	10	x
COc1ccc(C(=O)Nc2ccc(N3CCOCC3)cc2)cc1S(=O)(=O)N1CCOCC1	-2	92	-3	1	x	x
c1nc2nc3c(c(N4CCCC4)n2n1)CCCC3	x	x	x	-1	x	x
CCn1cc(C(=O)NCCc2ccc(Cl)cc2)c(=O)c2ccc(C)nc21	10	98	-1	29*	x	14
O=C1c2cccc3cccc(c23)C(=O)N1OS(=O)(=O)c1ccc(Cl)cc1	0	91	-1	22*	-3	13
SMILES	Granule exo inh	ABCB6 inh MLPCN	PG9 binder	NR1D1 modulator	VLA-4 inh	Rev-erbA confirm	others
Cc1c(N2C(=O)/C(=C/c3ccc(N(C)C)cc3)N(C)C2=S)c(=O)n(-c2ccccc2)n1C	2	98	-17	22*	x	19*
COc1ccc(-c2cc(C(=O)N3CCN(c4ncccn4)CC3)c3ccccc3n2)c(OC)c1	0	94	0	0	18	x
COc1ccc(C)cc1-n1c(SCC(=O)Nc2cc(C)on2)nc2sc(C)c(C)c2c1=O	0	93	-15	11	-15	x
Nc1ccc2cc3ccc(N)cc3nc2c1	x	x	x	28*	x	27*	RORg counter=>40
CC1CCN(S(=O)(=O)c2ccc3nc(N4CCN(c5ccccc5)CC4)ccc3c2)CC1	x	x	1	92*	-2	57*	RORg counter=>40
COc1ccc(-c2cc3c(=O)n(CC(=O)NCc4ccc(Cl)cc4)ncn3n2)cc1	0	97	0	21*	8	5
CC(=O)N1CCc2cc(S(=O)(=O)NCCC(=O)N(C)C3CCCCC3)ccc21	x	x	x	-4	x	x
O=C(O)c1cccc(N2C(=O)c3cccc4c(Cl)ccc(c34)C2=O)c1	0	92	0	0	16	x
O=c1c2ccccc2[nH]c(=S)n1Cc1ccccc1	-19	97	0	19*	9	6
O=C(Cn1cnc2ccccc2c1=O)N1CCN(C(=O)C2CCCO2)CC1 (configuration not stated)	x	x	x	7	x	x
Cc1cc(C(=O)Nc2ccc(F)cc2)n(-c2ccccc2)n1	x	x	x	10	x	x
O=C(c1ccccc1F)N(Cc1ccc2c(c1)OCO2)Cc1cc2cc3c(cc2n2nnnc12)OCO3	-4	91	-1	34*	-15	16
COc1ccccc1CCNC(=O)Cn1c(=O)oc2ccccc21	25	99	1	-1	18	x
O=c1[nH]c(Cc2ccc(F)cc2)nc2scc(-c3ccc(F)cc3)c12	-1	101	0	35*	16	36*	RORg counter=>40
COC(=O)c1ccc(Cn2ccc3ccc(-c4ccc5ccn(C(=O)c6ccccc6OC)c5c4)cc32)cc1	x	x	x	47*	x	72*	RORg counter=>40
Cc1ccc2cc(C#N)c(SCC(=O)N3CCCc4ccccc43)nc2c1	-3	95	-2	60*	-3	44*	RORg counter=>40
O=C(NCc1ccc(F)c(F)c1)C1CCC(CNS(=O)(=O)c2cccc3cccnc23)CC1 (configuration not stated)	x	x	x	-2	x	x
N#Cc1c(-c2ccccc2)oc(=O)c2ccccc12	-1	108	0	20*	-14	-2
CCN(CC)c1ccc(-c2c(C#N)c(N)nc(OC)c2C#N)cc1	1	98	3	178*	-20	137*	RORg counter=>40
O=C(COc1ccc2ccccc2c1Br)NC(=S)Nc1cccc(CO)c1	-2	98	-2	24*	1	21*
CCOc1ccc2nc(SCC(=O)N3c4ccccc4Sc4ccccc43)c(C#N)cc2c1	-6	98	-3	142*	-5	61*	RORg counter=>40
Nn1c(SCC(=O)Nc2ccc(Br)cn2)nnc1-c1n[nH]c2c1CCC2	x	x	x	-3	x	x
COc1ccc2c(C)cc(SCC(=O)NC3CCCCC3)nc2c1	6	91	2	121*	6	53*	RORg counter=>40
C(=N\Nc1nc2ccccc2[nH]1)/c1ccccn1	-1	100	-2	7	x	x
